Sampled rows, rich in hits. Any-hit rate of the full collection: about 12%.
PostGolgi yeast = growth inhibition of a yeast mutant, post-Golgi transport screen | post-Golgi transport phenotypic cell assay | actives 0.9% (n = 98,000) | inhibition, % at 10 µM;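 also: yeast cells grown in 1536-well plates; yeast grown about 18 h at 30C before absorbance read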
PostGolgi ctrl = inhibits growth of the yeast control strain; efflux-deficient yeast background strain, growth absorbance A615, 16 h; inhibition, % at 10 µM; actives 5% (n = 98,000); AID 738
Cav32 inh = inhibitors of human Cav3.2 T-type calcium channel; Cav3.2-expressing cells, Fluo-4 calcium fluorescence FDSS; active compounds read low; B-score at 10 µM; actives 4% (n = 100,000); AID 449739;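 active = single-dose well whose peak fluorescence ratio is a statistical outlier from its plate by either plate-standardised score or position-corrected B-score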
D1 mod = allosterically modulates the human D1 dopamine receptor; P21728; HEK293 D1, CRE-luciferase, dopamine EC30 potentiation; actives deviate in either direction; B-score at 10 µM; actives 5.9% (n = 58,000); AID 641;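 active = luminescence count or its row- and column-corrected plate score outside the 99.7% band of the plate's sample wells, on either side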
PLAP activator = activates human placental alkaline phosphatase. P05187. purified PLAP enzyme, luminescent substrate read-out; active compounds read high. activation fold at 20 µM. actives 1.2% (n = 96,000); in the data active = activation fold above about 2
DAT uptake mod = changed human dopamine transporter uptake under cocaine IC80. AID 449768. actives 1.3% (n = 110,000). LLC-PK1 hDAT cells, [14C]-dopamine uptake with cocaine IC80; actives deviate in either direction. Q01959. B-score at 10 µM;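 active = Z score or B-score, a plate-position-corrected score, falls beyond the plate's 99.7% confidence bounds, in either direction; inactive = both scores lie inside the 99.7% bounds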;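 also: scored against the spread of the other compound wells on the same plate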
D1 mod confirm = confirmation of human D1 dopamine receptor allosteric modulators | shares compounds with D1 mod | HEK293 D1 CRE-luciferase, dopamine EC30 potentiation; active compounds read high | luminescence at 10 µM | actives 88% (n = 2,200) | AID 642;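 active = luminescence in either of two replicates above the same-plate mean plus 3 SD of the low-dose dopamine control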
D1 ag no DA = activates D1 CRE-luciferase signal without dopamine present | shares compounds with D1 mod | HEK293 D1 CRE-luciferase, luminescence, no dopamine; active compounds read high | luminescence at 10 µM | actives 0.8% (n = 1,900) | AID 646; in the data active = luminescence above about 3900
Isoprot counter = isoproterenol response counter-screen activity for D1 modulators; actives 63% (n = 2,200); HEK293 D1 CRE-luciferase, isoproterenol EC30 counter-screen; shares compounds with D1 mod; calls only at 10 µM; AID 647;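 active = luminescence in either replicate above plate mean of wells with a partly effective reference agonist dose plus 3 SD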;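 also: isoproterenol raises cAMP through native beta-adrenoceptor Gs so signal bypasses D1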
* hit, by the source's call; i = inactive; · = no result shown; + = active, no number. Rule as the data show it, unless noted: active = inhibition above about 30%; inactive = the rest.

SMILES	PostGolgi yeast	PostGolgi ctrl	Cav32 inh	D1 mod	PLAP activator	DAT uptake mod	D1 mod confirm	D1 ag no DA	Isoprot counter
CS(=O)(=O)N1CCN(c2ccccc2NC(=O)c2ccc(Cl)cc2)CC1	-1	12	-0.77	-0.73	1.1	-1.1	·	·	·
Cc1cc(C)c2nc(N3CCC(C(=O)N4CCCC4)CC3)sc2c1	12	9	-0.057	3.5*	1.4	1.6	5940	1656	i
CCOc1ccc(CCNC(=O)c2oc3c(c2C)-c2[nH]ncc2CC3)cc1OCC	-13	19	1	11*	1.2	1.8	24696*	1620	+
Cn1c(C(=O)Nc2ccc3c(c2)OCO3)cc2c(=O)n(C)c3ccccc3c21	7	12	0.84	2.5	1.2	-0.47	·	·	·
COc1cccc(CNC(=O)C2CCCN(S(=O)(=O)c3c(C)[nH]c(=O)[nH]c3=O)C2)c1 (stereo not drawn)	1	1	0.02	·	1	-0.0061	·	·	·
CCOc1ccc(C2Oc3nc(SC)nnc3-c3ccccc3N2C(C)=O)cc1OC (stereo not drawn)	-5	-7	0.76	8.4*	1.2	0.4	11344*	1628	i
CCOC(=O)CCS(=O)(=O)c1ccc(-c2ccc(S(=O)(=O)CCC(=O)OCC)cc2)cc1	-9	-5	-0.013	·	1	0.19	·	·	·
COc1ccc(C2=Nn3c(nnc3-c3ccccc3OC)SC2)cc1OC	22	19	-0.1	41*	1.1	0.21	31124*	·	+
COC(=O)CC1c2ccccc2S(=O)(=O)N1Cc1ccccc1 (stereo not drawn)	·	·	0.12	·	·	0.063	·	·	·
CCN1C(=O)N(CN2CCOCC2)C2C1N(CN1CCOCC1)C(=O)N2CC (stereo not drawn)	·	·	-0.016	-0.43	1.1	-0.087	·	·	·
CCOc1ccc(CN(C(=O)c2ccco2)C2CCS(=O)(=O)C2)cc1 (stereo not drawn)	12	0	0.89	0.46	1	0.0071	·	·	·
CCC(C)n1c(-c2cccs2)nc2nc3ccccc3nc21 (stereo not drawn)	3	35*	-3.8	10*	0.9	-0.45	15740*	1736	+
CCc1ccc(C2=Nn3c(nnc3-c3cccs3)SC2)cc1	-1	13	0.035	8.8*	1	-0.2	6272*	976	i
C=C(C)CSc1nc2c(cc1C#N)CCC2	-2	0	-0.94	5*	0.9	-1.5	8952*	1892	i
CC1(C)Cc2c(c(-c3ccco3)nc3n[nH]c(N)c23)CO1	7	1	0.18	11*	1.2	-0.15	17288*	1464	+
CC1(C)CC(=O)c2sc(NC(=O)c3cccs3)nc2C1	·	·	-0.74	·	·	-0.02	·	·	·
CCOC(=O)c1sc(NC(NC(=O)c2ccco2)(C(=O)OC)C(F)(F)F)nc1C (stereo not drawn)	3	14	·	5.6*	1.1	0.63	8940*	1520	+
C=CCNC(=O)C1CC(c2cccc(OC)c2)=NO1 (stereo not drawn)	8	-9	-0.31	4.4*	0.9	-0.36	7068*	1696	i
CSc1ncccc1C(=O)OCn1nnc2ccccc2c1=O	-6	6	-0.02	3.3*	0.9	-0.0082	9044*	1656	+
CNc1nc(Sc2ccc(C)cc2)cc(C(F)(F)F)n1	7	1	-0.022	·	0.9	1	·	·	·
CCC(=O)n1nc(-c2ccco2)nc1N	-4	1	0.3	15*	1.1	0.47	6080*	1652	i
CSc1ccccc1-n1nnnc1SCc1ccccc1	-11	21	-2.8	3.8*	0.8	0.7	7588*	·	i
Cc1ccc(Nc2nc(N)nc(CN3CCc4ccccc4C3)n2)cc1	4	4	-0.6	·	1.4	1.2	·	·	·
CCn1ncc(C2=NOC(C(=O)NCc3ccccc3)C2)c1C (stereo not drawn)	-8	5	0.47	7.7*	1.2	-1.6	12364*	1760	i

Screens deposited in PubChem BioAssay by several laboratories.
